Assay results published in the supplement of paper PMC3545927.
The other results are listed elsewhere or left out. No count for the full screen is at hand.

B1: HC1398 (peptide)
chain: CADRLQVLDSAGNASASA
B2: HC1024 (peptide)
chain: CAQFKQKALGAGNASASA
B3: HC1507 (peptide)
chain: CANCGYRRCRAGNASASA
B4: HC661 (peptide)
chain: CAPVSARRGRAGNASASA
B5: HC592 (peptide)
chain: CAPLNVRGGRAGNASASA
B6: HC2180 (peptide)
chain: CAECVTSTWVAGNASASA
B7: HC667 (peptide)
chain: CAGPADGMVSAGNASASA
B8: FS-127 (peptide)
chain: CAGPARPWKSAGNASASA
B9: FS-290 (peptide)
chain: CARPSRLKKFAGNASASA
B10: FS-875 (peptide)
chain: CASVNRNKKSAGNASASA
B11: HC2316 (peptide)
chain: CAGVPCHRPSAGNASASA
B12: FS-661 (peptide)
chain: CAGVARFYRSAGNASASA
B13: FS-786 (peptide)
chain: CAGRARCYRSAGNASASA
B14: FS-429 (peptide)
chain: CAGKSRLKKSAGNASASA
B15: FS-169 (peptide)
chain: CAGVARVRKSAGNASASA
B16: HC2522 (peptide)
chain: CASTQCSAHLAGNASASA
B17: HC1271 (peptide)
chain: CASPDAELIEAGNASASA
B18: HC2571 (peptide)
chain: CASTPCSAHDAGNASASA
B19: HC1065 (peptide)
chain: CAFNILGGWVAGNASASA
B20: HC890 (peptide)
chain: CATQTVDFSLAGNASASA
B21: HC1984 (peptide)
chain: CAIVCCSMSYAGNASASA
B22: HC2070 (peptide)
chain: CAVVCCSMVYAGNASASA
B23: HC587 (peptide)
chain: CAVEAQLHVWAGNASASA
B24: FS-160 (peptide)
chain: CAGKPRVRKSAGNASASA
B25: FS-915 (peptide)
chain: CAQSLRQRKSAGNASASA
B26: FS-645 (peptide)
chain: CACPGRPWKSAGNASASA
B27: HC1296 (peptide)
chain: CAPAEILRKSAGNASASA
B28: HC2394 (peptide)
chain: CAEVPCHRKSAGNASASA
B29: FS-244 (peptide)
chain: CAGMIRVRKSAGNASASA
B30: FS-1525 (peptide)
chain: CAGPARSHRSAGNASASA
B31: HC1689 (peptide)
chain: CAMYECSQHLAGNASASA
B32: HC137 (peptide)
chain: CAEVVYSTWVAGNASASA
B33: HC2533 (peptide)
chain: CASTPCSRHLAGNASASA
B34: HC48 (peptide)
chain: CATTPMSGSWAGNASASA
B35: FS-1245 (peptide)
chain: CAPSNRSARAAGNASASA
B36: FS-5 (peptide)
chain: CAAMFRVRRNAGNASASA
B37: HC656 (peptide)
chain: CAAACGDIINAGNASASA
B38: HC1579 (peptide)
chain: CAPTLWARMIAGNASASA
B39: HC1088 (peptide)
chain: CAYGAGVAGAAGNASASA
B40: FS-1348 (peptide)
chain: CAIRARVARAAGNASASA
B41: FS-2912 (peptide)
chain: CAREIRQAFKAGNASASA
B42: FS-1043 (peptide)
chain: CAPEIRQARAAGNASASA
B43: FS-2988 (peptide)
chain: CARLKKSQFLAGNASASA

Target: furin, P09958
Experiment: furin cleavage Z-score vs untreated control; higher = more cleavage, active = 3.5 or more, inactive = 1 or less, 8 variable residues between constant flanks
Procedure, shortened: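 Cleavage by purified furin was measured on 8-mer peptides fused to a cDNA oligonucleotide and held on magnetic beads by their N-terminus. Reactions (0.01 ml, 1:10 enzyme:substrate) ran 7.5, 15 or 30 min in 50 mM HEPES pH 7.5 with CaCl2 and NaCl. Released DNA was adapter-tagged by PCR and sequenced, with read counts giving abundance. Log counts versus furin-free reactions were lowess-adjusted and scaled by median absolute deviation to give the cleavage Z-score.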

Sequence of furin, P09958 (P09958 whole entry): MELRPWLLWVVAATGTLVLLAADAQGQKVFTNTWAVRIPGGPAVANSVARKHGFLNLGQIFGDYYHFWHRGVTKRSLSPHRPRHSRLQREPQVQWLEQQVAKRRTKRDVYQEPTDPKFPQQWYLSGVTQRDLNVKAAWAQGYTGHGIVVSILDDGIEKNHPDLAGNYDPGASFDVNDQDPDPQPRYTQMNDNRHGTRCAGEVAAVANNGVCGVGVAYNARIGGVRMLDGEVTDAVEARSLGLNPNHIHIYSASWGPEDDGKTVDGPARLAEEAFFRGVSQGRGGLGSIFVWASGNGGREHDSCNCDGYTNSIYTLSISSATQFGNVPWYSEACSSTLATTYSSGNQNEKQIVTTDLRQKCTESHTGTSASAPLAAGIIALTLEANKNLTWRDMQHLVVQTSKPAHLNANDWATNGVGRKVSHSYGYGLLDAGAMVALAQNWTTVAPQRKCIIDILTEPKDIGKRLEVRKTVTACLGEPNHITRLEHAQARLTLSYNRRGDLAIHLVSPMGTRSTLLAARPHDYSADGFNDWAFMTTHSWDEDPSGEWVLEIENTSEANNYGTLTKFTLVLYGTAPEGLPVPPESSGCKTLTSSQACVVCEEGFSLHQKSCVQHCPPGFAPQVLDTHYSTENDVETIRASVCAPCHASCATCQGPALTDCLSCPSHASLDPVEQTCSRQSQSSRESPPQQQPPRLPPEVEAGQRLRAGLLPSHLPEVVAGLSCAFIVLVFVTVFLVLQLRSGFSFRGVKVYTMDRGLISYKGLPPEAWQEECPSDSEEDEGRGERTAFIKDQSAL

Sequence	furin cleavage Z-score (7.5 min)	furin cleavage Z-score (15 min)	furin cleavage Z-score (30 min)
B1	1.26	0.665 (inactive)	0.144 (inactive)
B2	0.453 (inactive)	-0.904 (inactive)	0.989 (inactive)
B3	-0.406 (inactive)	-0.477 (inactive)	0.265 (inactive)
B4	3.67 (active)	2.35	2.39
B5	-0.486 (inactive)	0.851 (inactive)	0.124 (inactive)
B6	0.903 (inactive)	2.44	0.32 (inactive)
B7	0.24 (inactive)	0.132 (inactive)	-1.59 (inactive)
B8	0.451 (inactive)	-1.62 (inactive)	-1.1 (inactive)
B9	-0.934 (inactive)	-0.739 (inactive)	-0.88 (inactive)
B10	-0.482 (inactive)	-0.223 (inactive)	1.34
B11	0.883 (inactive)	-1.9 (inactive)	1.03
B12	6.6 (active)	7.47 (active)	8.24 (active)
B13	5.83 (active)	5.27 (active)	4.62 (active)
B14	3.94 (active)	3.83 (active)	4.7 (active)
B15	7.76 (active)	6.48 (active)	7.18 (active)
B16	1.38	0.361 (inactive)	0.641 (inactive)
B17	-0.191 (inactive)	-1.02 (inactive)	-2.02 (inactive)
B18	-1.23 (inactive)	-0.24 (inactive)	-0.964 (inactive)
B19	-0.849 (inactive)	-1.69 (inactive)	0.522 (inactive)
B20	0.518 (inactive)	0.088 (inactive)	-1.06 (inactive)
B21	0.599 (inactive)	0.44 (inactive)	1.09
B22	1.39	-0.784 (inactive)	-0.578 (inactive)

Sequence	furin cleavage Z-score (7.5 min)	furin cleavage Z-score (15 min)	furin cleavage Z-score (30 min)
B23	0.261 (inactive)	1.76	0.118 (inactive)
B24	11.6 (active)	11.6 (active)	7.27 (active)
B25	0.195 (inactive)	0.0646 (inactive)	0.773 (inactive)
B26	0.174 (inactive)	0.632 (inactive)	-1.05 (inactive)
B27	-1.4 (inactive)	-0.0107 (inactive)	-2.04 (inactive)
B28	0.666 (inactive)	1.67	0.974 (inactive)
B29	9.53 (active)	9.46 (active)	8.14 (active)
B30	2.6	5.21 (active)	5.09 (active)
B31	1.1	2.02	0.756 (inactive)
B32	-0.752 (inactive)	0.088 (inactive)	1.03
B33	1.13	0.843 (inactive)	-0.486 (inactive)
B34	-1.24 (inactive)	-0.966 (inactive)	-0.511 (inactive)
B35	8.79 (active)	11.3 (active)	9 (active)
B36	13 (active)	11.7 (active)	9.8 (active)
B37	-0.691 (inactive)	-0.739 (inactive)	-0.629 (inactive)
B38	0.463 (inactive)	2.4	0.0409 (inactive)
B39	-0.899 (inactive)	-0.739 (inactive)	-0.913 (inactive)
B40	9.33 (active)	9.7 (active)	7.2 (active)
B41	0.791 (inactive)	0.404 (inactive)	0.281 (inactive)
B42	3.65 (active)	4.35 (active)	4.12 (active)
B43	-1.1 (inactive)	-0.681 (inactive)	-1.54 (inactive)
